Assay results reported in the antibiotic and cytotoxicity screens of Wong et al. (2023).
Screen size: about 39,000 compounds; about 1,500 (3.8%) were called active. The sample as a whole holds a higher share of actives than the screen did.

These compounds were tested on HSkMC (human skeletal muscle cells) (assay: cytotoxicity call (relative viability < 0.9)). Conditions: 10 µM.

Row | Compound | cytotoxicity call
1 | C[C@@H]1CC[C@@]2(OC1)O[C@H]1C[C@H]3[C@H]4C[C@@H](O)[C@H]5C[C@@H](O[C@@H]6O[C@H](CO)[C@H](O[C@@H]7O[C@H](CO)[C@@H](O)[C@H](O[C@@H]8OC[C@@H](O)[C@H](O)[C@H]8O)[C@H]7O[C@@H]7O[C@H](CO)[C@@H](O)[C@H](O)[C@H]7O)[C@H](O)[C@H]6O)[C@H](O)C[C@]5(C)[C@@H]4CC[C@]3(C)[C@H]1[C@@H]2C | inactive
2 | C[C@H]1CN([C@@H](C)CO)C(=O)Cc2cc(NC(=O)Nc3ccc(C(F)(F)F)cc3)ccc2O[C@@H]1CN(C)CC1CCCCC1 | active
3 | C[C@H](CO)N1C[C@H](C)[C@@H](CN(C)Cc2ccncc2)OCCCC[C@H](C)Oc2ccc(NC(=O)Nc3ccc(C(F)(F)F)cc3)cc2C1=O | inactive
4 | C[C@H]1CN([C@@H](C)CO)C(=O)c2cccc(NC(=O)c3nc4ccccc4s3)c2O[C@@H]1CN(C)C(=O)Nc1cccc2ccccc12 | inactive
5 | C[C@H](CO)N1C[C@H](C)[C@@H](CN(C)CC2CCCCC2)Oc2ccc(NC(=O)Nc3ccc(F)cc3)cc2CC1=O | inactive
6 | COC(=O)C(CCCN1C(=O)c2ccccc2C1=O)(NC(C)=O)c1nn[nH]n1 (configuration not stated) | inactive
7 | C[C@@H]1CN([C@@H](C)CO)C(=O)c2cccc(NC(=O)Nc3ccc(F)cc3)c2O[C@@H]1CN(C)Cc1ccc(C(F)(F)F)cc1 | inactive
8 | CO[C@H]1CN(C)C(=O)c2cc(NC(=O)c3ccccc3)ccc2OC[C@H](C)N(C(=O)CN(C)C)C[C@@H]1C | inactive
9 | C[C@H](CO)N1C[C@H](C)[C@H](CN(C)Cc2ccc(C(F)(F)F)cc2)OCCCC[C@H](C)Oc2ccc(NC(=O)Nc3ccc(C(F)(F)F)cc3)cc2C1=O | inactive
10 | C[C@@H]1CCCCO[C@H](CN(C)Cc2ccc(C(F)(F)F)cc2)[C@@H](C)CN([C@@H](C)CO)C(=O)c2cc(NS(=O)(=O)c3ccc(Cl)cc3)ccc2O1 | active
11 | C[C@@H]1CCCCO[C@H](CN(C)C(=O)C2CCCCC2)[C@H](C)CN([C@@H](C)CO)C(=O)c2cc(NS(=O)(=O)c3ccc(Cl)cc3)ccc2O1 | active
12 | C[C@H]1CN([C@@H](C)CO)C(=O)c2cc(NC(=O)Nc3ccc(F)cc3)ccc2O[C@H]1CN(C)Cc1ccc(-c2ccccc2)cc1 | inactive
13 | COc1ccc2c3c([nH]c2c1)[C@@H](CO)N(CC1CCCCC1)C[C@]13CN(C1)C(=O)Nc1cccc(c1)F | inactive
14 | CCN(CC)CCN(Cc1ccc(-c2ccc(C(F)(F)F)cc2)cc1)C(=O)Cn1c(SCc2ccc(F)cc2)nc(=O)c2c1CCC2 | active
15 | C=CC(=O)N1CC[C@@H](Oc2nc(Nc3ccc(N4CCC(N5CCN(C)CC5)CC4)cc3)c(C(N)=O)nc2CC)C1 | active
16 | CC=Cc1ccc2n(c1=O)C[C@@H]1[C@@H](CO)[C@H](C(=O)NCC3CC3)[C@H]2N1S(=O)(=O)c1cn(C)cn1 | inactive
17 | C[C@H]1CN([C@@H](C)CO)C(=O)c2cc(NC(=O)Nc3ccc(F)cc3)ccc2O[C@@H]1CN(C)Cc1ccc(Cl)c(Cl)c1 | inactive
18 | C[C@H](CO)N1C[C@H](C)[C@@H](CN(C)C(=O)C2CCC2)Oc2cc(C#Cc3ccncc3)ccc2S1(=O)=O | inactive
19 | C[C@@H]1CN([C@H](C)CO)C(=O)c2cccc(NC(=O)Nc3ccccc3)c2O[C@@H]1CN(C)Cc1ccc(C(=O)Nc2ccccc2N)cc1 | inactive

Row | Compound | cytotoxicity call
20 | C[C@@H]1CN([C@H](C)CO)C(=O)c2cc(NC(=O)Nc3cccc4ccccc34)ccc2O[C@H]1CN(C)CC1CCCCC1 | inactive
21 | C=CC(C)(C)c1[nH]c2ccccc2c1C1=C(O)C(=O)C(c2c[nH]c3c(CC=C(C)C)cccc23)=C(O)C1=O | active
22 | CC(CCC(=O)O)C1CCC2C3C(O)CC4CC(O)CCC4(C)C3CCC12C (configuration not stated) | inactive
23 | Cc1cc(C(=O)Nc2cccc3c2O[C@@H](CN(C)S(=O)(=O)c2cccs2)[C@H](C)CN([C@H](C)CO)C3=O)n(C)n1 | inactive
24 | C[C@H](CO)N1C[C@H](C)[C@H](CN(C)C(=O)Nc2ccc(C(F)(F)F)cc2)Oc2ccc(NC(=O)CCC(F)(F)F)cc2CC1=O | inactive
25 | COC[C@H]1CNN1C(=O)Nc1c(C)noc1C | inactive
26 | Cc1cn(CCN2CCN(c3ccccc3-c3cc(C#N)cc(C(=O)NCCCN4CCCC4)c3)CC2)c2ccccc12 | active
27 | C[C@@H]1CN([C@@H](C)CO)C(=O)Cc2cc(NS(=O)(=O)c3ccc(F)cc3)ccc2O[C@H]1CN(C)S(=O)(=O)c1cn(C)cn1 | inactive
28 | C[C@H]1CN([C@@H](C)CO)C(=O)c2cccc(NC(=O)c3nc4ccccc4s3)c2O[C@H]1CN(C)S(C)(=O)=O | inactive
29 | COc1ccc(CN(C)C[C@@H]2OCCCC[C@H](C)Oc3ccc(NC(=O)NC4CCCCC4)cc3C(=O)N([C@@H](C)CO)C[C@H]2C)cc1 | inactive
30 | CO[C@@H]1CN(C)C(=O)c2ccc(NS(=O)(=O)c3cccc(C)c3)cc2OC[C@@H](C)N(Cc2cc(F)ccc2F)C[C@H]1C | inactive
31 | O=C(C[C@@H]1CC[C@@H]2[C@H](COC[C@@H](O)CN2S(=O)(=O)c2ccccc2)O1)N[C@H]1CCN(Cc2ccccc2)C1 | inactive
32 | Cn1c(-c2ccccc2)c[nH]c1=S | inactive
33 | C[C@H]1CN([C@@H](C)CO)C(=O)c2cc(NC(=O)Nc3ccc(F)cc3)ccc2O[C@@H]1CN(C)Cc1ccc(Oc2ccccc2)cc1 | inactive
34 | C[C@@H]1CN([C@H](C)CO)C(=O)c2cc(NC(=O)C3CCCCC3)ccc2O[C@@H](C)CCCCO[C@@H]1CN(C)C(=O)c1ccccc1 | inactive
35 | Cc1ccc(S(=O)(=O)N(C)C[C@H]2Oc3c(NC(=O)Nc4ccc(C(F)(F)F)cc4)cccc3C(=O)N([C@@H](C)CO)C[C@@H]2C)cc1 | inactive
36 | COc1ccc(NC(=O)N(C)C[C@@H]2Oc3c(NC(=O)c4cc(C)nn4C)cccc3C(=O)N([C@H](C)CO)C[C@H]2C)cc1 | inactive
37 | O=C(/C=C/c1cccc(-c2cn(-c3cccc(C(=O)N4CCC5(CC4)C(=O)NCN5c4ccccc4)c3)nn2)c1)NO | inactive
